Values joined by “and” are separate entries in the source; they are usually repeats but may differ in a detail not shown here. Equal values may be shown once. Compounds without any hit were thinned out: in the full panel of roughly 83,000, 20% have a hit.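 A percent growth of 40 corresponds to 60% growth inhibition; 0 means no net growth; -100 means all cells died. Active threshold: below 10.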 The source holds several records for some structures; these can differ, active in one and inactive in another. Active and inactive are the calls of the source.
Each molecule was assayed on KM12 colon (assay: NCI-60 one-dose screen, 48 h (100 = growth as untreated, 0 = no growth, -100 = all killed)). Conditions: 10 µM.
Protocol: Growth inhibition of the KM12 human tumor cell line is measured as a screen for anti-cancer activity. Cells are grown in 96 well plates and exposed to the test compound for 48 hours. Compounds are tested at a single concentration, which is 10^-5 M for most compounds. The reported endpoint is percent growth (GI% or GIPRCNT), where numbers from 0 - 100% represent growth inhibition, and numbers from -100% - 0 represent cell death. For example, a value of 40 represents 60% growth inhibition. A value of 0 means no net growth occurred over the course of the experiment. A value of -40 indicates 40% of cells at the beginning of the experiment died by the end of the experiment. A value of -100 means all cells are dead at the end of the experiment.
NCI-60 Human Tumor Cell Lines Screen was performed using the standard one-dose NCI protocol, which is described in more detail at https://dtp.cancer.gov/discovery_development/nci-60/default.htm.
Compounds with GIPRCNT values below 10 were considered active. Activity score was based on GIPRCNT using the following formula: […]
Score is 0 for GIPRCNT values of 100 or above, 50 for GIPRCNT values of 0, and 100 for GIPRCNT values of -100.

Row | Compound | growth
1 | COc1cccc2c1cc([N+](=O)[O-])c1c(C(=O)O)cc3c(c12)OCO3 | 104% (inactive)
2 | C/C=C/CC(C)C(O)[C@H](NC(=O)[C@@H]1CCCN1C(=O)C(C)(C)NC(=O)CCCCCCCCC)C(=O)NC(C)(C)C(=O)N[C@@H](CCC(N)=O)C(=O)N[C@H](CCC(N)=O)C(=O)NC(C)(C)C(=O)NC(C)(C)C(=O)N[C@@H](CCC(N)=O)C(=O)N[C@H](CC(C)C)C(=O)N[C@H](CO)CC(C)C (stereo not given in full) | -75.9% (active) and -59% (active)
3 | CC1=C(CN(O)C(N)=O)C2=C(C)C3(CC3)[C@](C)(O)C(=O)C2=C1 | -1.93% (active)
4 | CN1C(=O)[C@]23SSC1(C)C(=O)N2[C@H]1Nc2ccccc2C1([C@@]12c4ccccc4N[C@@H]1N1C(=O)C4(C)SS[C@]1(C(=O)N4C)[C@H]2O)[C@@H]3O (stereo not given in full) | -94.4% (active)
5 | C[C@@H]1CCC/C=C/[C@H]2C[C@@H](O)C[C@@H]2[C@@H](O)/C=C/C(=O)O1 | 14.9% (inactive)
6 | CC1=C2C(=C[C@@](C)(C=O)[C@@H]2O)C(=O)[C@](C)(O)C12CC2 | 27.4% (inactive)
7 | CC1=C2C(=C[C@@](C)(COC(=O)c3ccc(S(=O)(=O)F)cc3)[C@@H]2O)C(=O)[C@](C)(O)C12CC2 | 7.74% (active)
8 | COC1[C@@H]2C[C@H]3C(C)(C)O[C@@](C/C=C(/C)C(=O)O)(C2=O)[C@]32Oc3c(CC=C(C)C)c4c(c(O)c3C(=O)[C@H]12)C=CC(C)(C)O4 (stereo not given in full) | -84.3% (active)
9 | C=C1[C@@H](C)C2[C@H](Cc3ccccc3)NC(=O)[C@]23[C@H](OC(C)=O)/C=C/[C@@](C)(O)C(=O)[C@@H](C)C/C=C/[C@H]3[C@@H]1O (stereo not given in full) | 62.7% (inactive)
10 | C[C@@H]1C[C@H]2C(=O)O[C@@H](C)C(NC(=O)[C@H](Cc3cc(F)cc(F)c3)NC(=O)Nc3ccc(OS(=O)(=O)F)cc3)C(=O)N3CCC[C@H]3C(=O)N3CCO[C@H](C)[C@H]3C(=O)N[C@@H](CO)C(=O)N2C1 (stereo not given in full) | 37.8% (inactive)
11 | CCC(C)[C@H]1C(=O)O[C@H](C(C)C)C(=O)N(C)[C@@H](C(C)C)C(=O)O[C@H](C(C)C)C(=O)N(C)[C@@H](C(C)C)C(=O)O[C@H](C(C)C)C(=O)N1C (stereo not given in full) | 16.4% (inactive)
12 | CC1=C2C(=O)[C@](C)(CO)C=C2C(=O)[C@](C)(O)C12CC2 | 31.9% (inactive)
13 | C/C=C\C(=O)O[C@@H]1CC2O[C@@H]3C=C(C)C(=O)C[C@]3(C)[C@]1(C)[C@]21CO1 | 3.28% (active)
14 | Cc1ccc(CNc2nc3ccc(OC/C(=C/F)CN)cc3o2)cn1 | 103% (inactive)
15 | CC1=C(CN(O)C(N)=O)C2=C(C)C3(CC3)[C@@](C)(O)C(=O)C2=C1 | 3.43% (active)
16 | N#Cc1c(-n2c(Br)c(Br)c3cc(Br)ccc32)[nH]c2c(Br)cc(Br)cc12 | -19.4% (active)
17 | CCCCCCCCCC(=O)N[C@@](C)(CC)C(=O)N1CCC[C@H]1C(=O)N[C@@H](CC(C)C)C(=O)N[C@@](C)(CC)C(=O)N[C@@H](CCC(N)=O)C(=O)N[C@H](CCC(N)=O)C(=O)NC(C)(C)C(=O)NC(C)(C)C(=O)N[C@@H](CCC(N)=O)C(=O)N[C@H](CC(C)C)C(=O)N[C@H](CO)CC(C)C | -90.6% (active) and -93.5% (active)
18 | CN(CCF)/N=N/c1nc[nH]c1C(N)=O | 58.9% (inactive)
19 | COc1cc2c(cc1OC)[C@@H]1N(CC2)C(=O)c2ccccc2[C@@]1(C)C(=O)O | 113% (inactive)
20 | COc1cc2c(O[C@@H]3OC[C@H](OC(C)=O)[C@H](OC(C)=O)[C@H]3O)c3c(c(-c4ccc5c(c4)OCO5)c2cc1OC)C(=O)OC3 | 27.8% (inactive)

Row | Compound | growth
21 | CC1=C[C@H]2O[C@@H]3C[C@H]4OC(=O)/C=C\C=C\[C@H]([C@@H](C)O)OCC/C(C)=C/C(=O)OC[C@@]2(CC1)[C@]4(C)[C@]31CO1 | 3.74% (active)
22 | CC1=C(CCC=NNC(N)=O)C2=C(C)C3(CC3)[C@@](C)(O)C(=O)C2=C1 | 6.64% (active)
23 | C/C=C/CC(C)C(O)[C@H](NC(=O)[C@@H]1CCCN1C(=O)C(C)(C)NC(=O)CCCCCCCCC)C(=O)N[C@@](C)(CC)C(=O)N[C@@H](CCC(N)=O)C(=O)N[C@H](CCC(N)=O)C(=O)NC(C)(C)C(=O)N[C@@](C)(CC)C(=O)N[C@@H](CCC(N)=O)C(=O)N[C@H](CC(C)C)C(=O)N[C@H](CO)CC(C)C (stereo not given in full) | 108% (inactive) and -60.9% (active)
24 | CC(=O)O[C@@H]1[C@@H]2O[C@H]2[C@@](C)(O)C(=O)[C@@H](C)C/C=C/[C@H]2[C@@H]3O[C@]3(C)[C@@H](C)C3[C@H](Cc4ccccc4)NC(=O)[C@@]312 (stereo not given in full) | 66.6% (inactive)
25 | COc1cc(C)c(-c2ccc(OC)c(=O)cc2C)c(OC)c1OC | 6.94% (active) and 109% (inactive)
26 | CC1=C[C@H]2O[C@@H]3C[C@@H](O)[C@](C)([C@@]2(C)CC1)[C@@]31CO1 | 26.1% (inactive)
27 | CC1=C2C(=C[C@@](C)(COC(=O)c3ccc(S(=O)(=O)F)cc3)[C@@H]2OC(=O)c2ccc(S(=O)(=O)F)cc2)C(=O)[C@](C)(O)C12CC2 | 28.2% (inactive)
28 | NC1CCc2cc(O)c(O)cc2C1 (stereo not given) | 97.5% (inactive)
29 | CC(C)=CCc1c2c(c(O)c3c1O[C@]14C(=C[C@@H]5C[C@H]1C(C)(C)O[C@@]4(C/C=C(/C)C(=O)O)C5=O)C3=O)C=CC(C)(C)O2 | -73.4% (active)
30 | CC1=C[C@H]2O[C@@H]3C[C@H]4OC(=O)/C=C\C=C\[C@H]([C@@H](C)O)OCC[C@@H](C)[C@H](O)C(=O)OC[C@@]2(CC1)[C@]4(C)[C@]31CO1 | 4.84% (active)
31 | COc1cc2c(O[C@@H]3OC[C@H](O)[C@H](O)[C@H]3O)c3c(c(-c4ccc5c(c4)OCO5)c2cc1OC)C(=O)OC3 | 71.6% (inactive)
32 | CC(=O)O[C@@H]1C[C@H]2O[C@@H]3C=C(C)CC[C@]3(C)[C@]1(C)[C@]21CO1 | 27.4% (inactive)
33 | C/C=C/CC(C)C(O)[C@H](NC(=O)[C@@H]1CCCN1C(=O)C(C)(C)NC(=O)CCCCCCCCC)C(=O)N[C@@](C)(CC)C(=O)N[C@@H](CCC(N)=O)C(=O)N[C@H](CCC(N)=O)C(=O)NC(C)(C)C(=O)NC(C)(C)C(=O)N[C@@H](CCC(N)=O)C(=O)N[C@H](CC(C)C)C(=O)N[C@H](CO)CC(C)C (stereo not given in full) | -32.5% (active) and 10.3% (inactive)
34 | O=C(CCCc1ccc(N(CCCl)CCCl)cc1)OCc1ccccc1 | 99.7% (inactive)
35 | COc1cc(OC)c(S(=O)(=O)N(CCCl)CCCl)cc1C(=O)/C=C/c1ccc(Cl)cc1 | 23.4% (inactive)
36 | CC1=C2C(=C[C@@](C)(COS(C)(=O)=O)[C@@H]2O)C(=O)[C@](C)(O)C12CC2 | -3.28% (active)
37 | CC(C)(O)/C=C/C(=O)[C@](C)(O)[C@H]1[C@H](O)C[C@@]2(C)[C@H]3CC=C4[C@@H](C[C@H](O)C(=O)C4(C)C)[C@]3(C)C(=O)C[C@]12C | 42.2% (inactive)
38 | C/C=C/CC(C)C(O)[C@H](NC(=O)[C@@H]1CCCN1C(=O)C(C)(C)NC(=O)CCCCCCC)C(=O)N[C@@](C)(CC)C(=O)N[C@@H](CCC(N)=O)C(=O)N[C@H](CCC(N)=O)C(=O)NC(C)(C)C(=O)NC(C)(C)C(=O)N[C@@H](CCC(N)=O)C(=O)N[C@H](CC(C)C)C(=O)N[C@H](CO)CC(C)C (stereo not given in full) | 119% (inactive) and -53% (active)
39 | COC(=O)[C@H]1[C@@H](O)[C@@]2(O)c3c(OC)cc(OC)cc3O[C@@]2(c2ccc(OC)cc2)[C@@H]1c1ccccc1 | 3.23% (active)
40 | N#Cc1nc(-c2ccccc2)oc1N1CCC(S(=O)(=O)F)CC1 | 97.1% (inactive)

— PubChem BioAssay (NCI)
